# Tb PGK inh: blocks T. brucei phosphoglycerate kinase | PGK/GAPDH coupled, Kinase-Glo luminescence, 60 min | Potency, µM (titrated, usually from 57.5 µM), for inactives: at the highest dose activity change, negative = inhibition, usual class: inhibitors | 0.043% of 380,000 active | AID 602233; note: nearly all actives have a fitted effect of over 60% in size
#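 Luminescent ATP detection (Kinase-Glo Plus) follows a 60-minute room-temperature incubation, with wells lacking PGK as controls. Buffer: 100 mM TEA (pH 7.6), 5 mM MgCl2, 0.01% Tween-20. Coupling enzyme GAPDH (100 nM final) supplies unstable 1,3-BPG in-well.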
# VDR inhibitor: vitamin D3 receptor (human) inhibition. VDR-SRC2-3 peptide fluorescence polarization, 2 h. P11473. 0.93% of 400,000 active. Potency, µM, inactives show max response, negative = inhibition, hits mostly inhibitors. AID 504847
# Target sequence (P11473 whole entry, looked up): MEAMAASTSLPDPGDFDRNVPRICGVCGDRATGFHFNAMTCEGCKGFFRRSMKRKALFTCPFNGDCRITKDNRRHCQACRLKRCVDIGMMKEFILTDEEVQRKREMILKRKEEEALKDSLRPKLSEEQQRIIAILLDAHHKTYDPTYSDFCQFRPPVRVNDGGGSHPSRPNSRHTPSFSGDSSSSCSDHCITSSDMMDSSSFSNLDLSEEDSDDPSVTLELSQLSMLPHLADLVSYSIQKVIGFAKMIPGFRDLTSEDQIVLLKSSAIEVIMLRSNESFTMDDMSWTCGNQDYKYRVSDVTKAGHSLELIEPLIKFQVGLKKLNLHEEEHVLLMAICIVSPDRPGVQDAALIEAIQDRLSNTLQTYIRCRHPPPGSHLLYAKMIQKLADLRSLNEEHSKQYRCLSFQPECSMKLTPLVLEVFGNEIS
#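 Fluorescence polarization assay measuring small-molecule disruption of VDR binding to the coregulator peptide SRC2-3. Compounds were pin-transferred (23 nl) into the reagent mix and incubated 2 h at room temperature before reading.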
# GLS inh: glutaminase GLS (human) inhibition. Potency, µM (highest dose often 45.5 µM), without a hit: at the highest dose activity change, negative = inhibition, most hits filed as inhibitors. 0.21% of 410,000 active. GLS enzymatic activity, qHTS titration. O94925
#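 Coupled fluorescence readout: glutamate oxidase/HRP/Amplex Red detect glutamate formed by hKGA from L-glutamine (1 mM solution added). Buffer 45 mM KH2PO4 pH 8.2, 0.02% Tween-20; reads at t0 and 30 min RT.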
# Pin1 inhibitor: blocks the human prolyl isomerase Pin1; Pin1 FP peptide displacement, HiFluor488, 10 min; Potency, µM (highest dose often 115 µM), inactives show top-dose activity, negative = inhibition, most hits filed as inhibitors; Q13526; 0.009% of 390,000 active; active = well fitted inhibition curve with a large enough effect in the polarisation, with a control signal flat, not every such curve was filed as active; inconclusive = small, poorly fitted or top-dose-only effect, or effect the other way, or a change in a side signal; inactive = no such curve, though single readings can be large or run the other way; the % refers to the polarisation
# Target sequence (Q13526 whole entry, looked up): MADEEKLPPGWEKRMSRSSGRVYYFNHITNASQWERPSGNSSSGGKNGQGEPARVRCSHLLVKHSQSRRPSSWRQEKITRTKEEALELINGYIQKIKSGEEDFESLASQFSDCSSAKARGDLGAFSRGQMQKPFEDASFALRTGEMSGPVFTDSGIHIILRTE
# Tb PFK inh: inhibitors of T. brucei phosphofructokinase. AID 485367. O15648. Potency, µM (top dose mostly 57.5 µM), for inactives: top-dose activity, negative = inhibition, hits mostly inhibitors. 0.17% of 330,000 active. T. brucei PFK, ADP-Glo luminescence;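 note: 0% = uninhibited 1x PFK enzyme wells and -100% = no-enzyme wells; nearly all actives have a fitted effect of over 60% in size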
#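 Luminescent ADP detection (ADP-Glo, two-step: ATP depletion then ADP-to-ATP conversion for luciferase) reported PFK activity after 45 min room-temperature reaction of 1.25 nM enzyme with 0.5 mM F6P and 0.1 mM ATP at pH 8.0.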
# An asterisk follows results filed as active; i = inactive; u = inconclusive; x = no result shown; ! = repeats disagree; [ ] = dose if it differs, or a comment. Only some compounds are listed: those with a hit (about 1.1% of all), similar ones and a draw of the others. Unless noted, calls come from the whole dose curve; as a rule, active = well fitted curve in the direction sought with a large enough effect; inconclusive = small, poorly fitted or top-dose-only effect, or another doubt; inactive = no such curve, though single readings can be large; an effect the other way counts as inactive or inconclusive. Unless noted, % is set by controls: 0 for no effect and ±100 for the full control effect; potency is the fitted concentration of half-maximal effect.
SMILES,Tb PGK inh,VDR inhibitor,GLS inh,Pin1 inhibitor,Tb PFK inh
O=C1C2C(C(=O)N1/N=C/c1ccc(N3CCCCC3)o1)C1C=CC2C12CC2 (stereo unspecified),i,89.1µM*,20.6%,7.5%,-3.8%
COC(=O)C1=C(C)Nc2[nH]c(=S)[nH]c(=O)c2C1c1ccc(OC)cc1 (stereo unspecified),i,-3.3%,-13.2%,-4.4%,-0.8%
CCOC(=O)/C(=C\c1cccnc1)C(=O)c1cc(C(C)=O)c(Nc2ccccc2)s1,5.9%,7.94µM*,-9.5%,43.5%,-0.9%
O=[N+]([O-])c1ccc(P(=O)(Cc2ccccc2)c2ccccc2O)cc1 (stereo unspecified),9.0%,15.0%,8.7%,-7.5%,u
CC(=O)c1cc(NC(=O)c2ccccc2)c(=O)oc1C,0.7%,-4.5%,-19.0%,1.4%,-2.4%
COC(=O)[C@H](Cc1ccccc1)NC(=O)O[C@@H]1C(=O)c2ccc(OC)cc2O[C@H]1c1ccc2c(c1)OCO2,x,-4.0%,x,x,x
CCNC(=S)Nc1ccc(OCc2nc3ccccc3s2)cc1,-0.8%,70.8µM*,6.3%,10.7%,-1.8%
CCCN1CCC(=O)N(C(CSc2ccc(Br)cc2)CC(C)C)CC1 (stereo unspecified),x,-29.0%,x,5.5%,x
CC(=O)NC(c1ccccc1)c1nc(-c2ccc(C)c(C)c2)cs1 (stereo unspecified),x,x,6.8%,x,x
COc1ccc(Nc2nc(-c3sc(N)nc3C)cs2)cc1,-1.2%,-23.2%,20.3%,18.8%,-3.6%
O=C1C(Cl)=C(Nc2ccc(O)cc2)C(=O)c2ccccc21,-4.9%,-15.8%,1.26µM*,-0.3%,-8.0%
CCOc1ccc2nc3cc(N)ccc3c(N)c2c1,x,12.6µM*,-27.7%,x,x
COc1ccc(N2CCN(C(=O)c3ccc(N(C)S(=O)(=O)c4ccc(OC)cc4)cc3)CC2)cc1,i,89.1µM*,-19.4%,-5.3%,-2.6%
CCCSc1ncc(Cl)c(C(=O)Nc2sc3c(c2C(=O)OC)CCCC3)n1,x,9.5%,0.3%,0.4%,x
COc1ccccc1-c1cc(Nc2ccn[nH]2)ncn1,x,44.7µM*,x,x,x
O=C(O)CCc1nc(-c2ccccc2)c(-c2ccccc2)o1,x,-18.8%,0.9%,x,0.5%
NC(=S)c1ccc[n+]([O-])c1,-6.3%,50.1µM*,-0.3%,0.1%,x
O=S(=O)(O)c1ccc(O)c2cc(Nc3ccccc3)ccc12,5.01µM*,u,2.24µM*,8.49µM*,x
O=S(c1ccccc1O)S(=O)c1ccccc1O (stereo unspecified),-11.6%,35.5µM*,-50.5%,u,x
COc1cccc(-n2nc(C#N)c(Cl)cc2=O)c1,-6.1%,31.6µM*,-5.9%,-7.1%,-6.5%
COc1cccc(Oc2ccc(C(F)(F)F)cc2NC(=O)CN2C(=O)NC3(CCCC3)C2=O)c1,3.1%,42.2%,-18.4%,21.7%,-8.7%
CCCCOC(=O)C1[C@H]2C(=O)N(c3ccccc3CC)C[C@]23C=C[C@H]1O3 (stereo partly specified),-5.0%,2.9%,2.4%,-8.3%,2.1%
COc1ccc(-c2nn(-c3ccccc3)cc2C(=O)NC(=S)N2CCOCC2)cc1OC,-6.5%,-13.8%,-7.5%,8.4%,5.2%
O=C(C#Cc1ccccc1)c1ccco1,-9.4%,22.4µM*,13.4%,2.4%,-10.2%
O=c1cc(-c2ccccc2)[nH]c2ccc(Cl)cc12,x,0.0%,x,x,x
SMILES,Tb PGK inh,VDR inhibitor,GLS inh,Pin1 inhibitor,Tb PFK inh
O=C(/C=C/c1cccc([N+](=O)[O-])c1)c1ccccc1,x,20µM*,x,x,x
CCOc1ccc(CCNC(=O)c2cnc3sc(N4CCCCC4)nn3c2=O)cc1,i,-1.7%,-11.5%,1.1%,x
CCOC(=O)C1(C)NC(c2cccs2)C2C(=O)N(c3ccc(OC)cc3)C(=O)C21 (stereo unspecified),-1.3%,31.6µM*,u,-4.4%,6.0%
CCOc1cc(C=O)cc(Br)c1OCC(N)=O,x,-11.1%,-1.0%,u,-1.0%
COc1ccccc1NC(=O)C1=C(C)Nc2nc3ccccc3n2C1c1ccccc1Cl (stereo unspecified),i,-2.3%,-2.1%,-7.1%,x
CCCS(=O)(=O)c1ncc(Cl)c(C(=O)Nc2ccc(S(=O)(=O)Nc3ncccn3)cc2)n1,-1.8%,22.4µM*,-11.0%,6.9%,24.7%
CCOC(=O)C(CC)Sc1nc2c(c(=O)[nH]c(=O)n2C)n1C/C=C(/C)Cl (stereo unspecified),-5.6%,31.6µM*,u,1.2%,-5.9%
CC(=O)O[C@@H]1C(CO[Si](C)(C)C(C)(C)C)=C(Br)C(=O)[C@@H]2O[C@]12C,x,25.1µM*,x,x,x
COc1ccc(Oc2ncc3nc(-c4cccs4)c(=O)n(Cc4cccs4)c3n2)cc1,x,-4.1%,x,x,x
COc1ccc2c(c1)C(=O)[C@@H](OC(=O)NC1CCCC1)[C@H](c1ccc(OC)c(Br)c1)O2,x,-9.2%,x,x,x
O=C(O)c1cccc(-c2ccc(/C=c3/sc4nc5ccccc5n4c3=O)o2)c1,u,-6.3%,12.6µM*,u,-15.6%
Cc1cc(NC(=O)CSc2nc(-c3cccs3)cc(C(F)(F)F)n2)no1,-5.4%[11.5 µM],8.5%,4.5%,0.9%,4.2%
CC1(C(=O)O)CCC2(C)CCC3(C)C(=CC(=O)[C@@H]4C5(C)CC[C@H](O[C@H]6O[C@H](C(=O)O)C(O)C(O)[C@H]6O[C@@H]6O[C@H](C(=O)O)C(O)C(O)C6O)C(C)(C)[C@@H]5CCC43C)[C@@H]2C1 (stereo partly specified),x,x,14.1µM*,x,x
COc1ccc(NC(=S)NNc2ccc(C(=O)O)cc2)cc1,0.8%,31.6µM*,44.9%,2.9%,6.6%
COC(=O)c1ccccc1NS(=O)(=O)c1ccc(O)c(C(=O)O)c1,9.0%[11.5 µM],-5.1%,18.9%,9.0%,37.9µM*
Cc1oc(=O)c(NC(=O)c2ccccc2)cc1C(=O)c1ccccc1,-2.8%,17.8µM*,12.9%,5.8%,-24.7%
O=C(COc1ccccc1)Nc1ccccc1C(=O)OCc1cc(=O)n2nc(C3CC3)sc2n1,-5.2%,-1.8%,-5.9%,-3.6%,x
CCCn1c(N)c(C(c2ccc(OC)cc2)N2CCN(c3ccccc3)CC2)c(=O)[nH]c1=O (stereo unspecified),2.3%,56.2µM*,21.8%,-1.0%,-3.3%
CC[C@H](NC(=O)[C@H](CCCN=C(N)N)NC(=O)[C@H](Cc1c[nH]c2ccccc12)NC(=O)[C@@H](N)CS)C(=O)N[C@@H](CCCN=C(N)N)C(=O)N[C@@H](Cc1ccc(O)cc1)C(N)=O,x,39.8µM*,x,x,x
CC(=O)Nc1cc(O)c2nonc2c1O,x,4.47µM*,x,x,x
CCOc1cc(/C=C(\C#N)C(=O)Nc2cccc(C(=O)O)c2)cc(Br)c1OC(=O)c1ccc(OC)cc1,0.6%,25.1µM*,4.4%,u,-5.2%
CC(C)(C)OC(=O)NCC(=O)NNC(=O)c1cc2ccccc2[nH]1,x,x,x,0.8%,x
O=C(O)CCC1CCCC1,x,2.2%,x,x,x
COc1ccc(C(=O)OCC(=O)N2CCc3ccccc3C2)cc1OC,-6.4%,4.8%,-10.8%,-2.2%,-2.7%
Cc1ccc(-n2c(=O)c3c(cnn3C)n(Cc3ccc(Cl)cc3)c2=O)cc1,x,89.1µM*,6.3%,17.5%,x
CC(C)c1ccc(Cc2cnc(NC(=O)c3ccc4c(c3)CC(c3ccccc3)OC4=O)s2)cc1 (stereo unspecified),13.8%,-6.4%,-1.0%,9.1%,x

# Screening data as filed in PubChem BioAssay.
